In PubChem BioAssay (NCI):
Values joined by “and” are separate entries in the source; they are usually repeats but may differ in a detail not shown here. Equal values may be shown once. Compounds without any hit were thinned out: in the full panel of roughly 83,000, 20% have a hit.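 96-well plates, one dose, 48 hours. Percent growth reported; active if below 10.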 Active and inactive are the calls of the source.

Assays:
Assay in all cases: NCI-60 one-dose screen, 48 h (100 = growth as untreated, 0 = no growth, -100 = all killed)
[1] = tested on: SK-MEL-2 melanoma; conditions: 10 µM
[2] = tested on: EKVX NSCLC; conditions: 10 µM
[3] = tested on: SN12C renal; conditions: 10 µM
[4] = tested on: UO-31 renal; conditions: 10 µM
[5] = tested on: TK-10 renal; conditions: 10 µM
[6] = tested on: ACHN renal; conditions: 10 µM
[7] = tested on: CAKI-1 renal; conditions: 10 µM
[8] = tested on: CCRF-CEM leukemia; conditions: 10 µM
[9] = tested on: MOLT-4 leukemia; conditions: 10 µM
[10] = tested on: SR leukemia; conditions: 10 µM unless noted
[11] = tested on: RPMI-8226 leukemia; conditions: 10 µM
[12] = tested on: OVCAR-4 ovarian; conditions: 10 µM
[13] = tested on: SK-OV-3 ovarian; conditions: 10 µM
[14] = tested on: IGROV1 ovarian; conditions: 10 µM
[15] = tested on: OVCAR-3 ovarian; conditions: 10 µM
[16] = tested on: HS 578T breast; conditions: 10 µM
[17] = tested on: A498 renal; conditions: 10 µM
[18] = tested on: OVCAR-8 ovarian; conditions: 10 µM
[19] = tested on: OVCAR-5 ovarian; conditions: 10 µM
[20] = tested on: NCI/ADR-RES ovarian; conditions: 10 µM

| Structure (SMILES) | growth [1] | growth [2] | growth [3] | growth [4] | growth [5] | growth [6] | growth [7] | growth [8] | growth [9] | growth [10] | growth [11] | growth [12] | growth [13] | growth [14] | growth [15] | growth [16] | growth [17] | growth [18] | growth [19] | growth [20] |
| --- | --- | --- | --- | --- | --- | --- | --- | --- | --- | --- | --- | --- | --- | --- | --- | --- | --- | --- | --- | --- |
| NNc1ccc2ccccc2c1 | 101% (inactive) and 108% (inactive) | 76.7% (inactive) and 93% (inactive) | 94.7% (inactive) and 102% (inactive) | 52.5% (inactive) and 68.7% (inactive) | 109% (inactive) and 120% (inactive) | 81.6% (inactive) and 98.7% (inactive) | 84.6% (inactive) and 95.5% (inactive) | 84.1% (inactive) and 114% (inactive) | 94.3% (inactive) and 109% (inactive) | 82.3% (inactive) and 94.9% (inactive) | 92.8% (inactive) and 97.2% (inactive) | 89.9% (inactive) and 88.2% (inactive) | 76.3% (inactive) and 91.1% (inactive) | 83% (inactive) and 103% (inactive) | 92.1% (inactive) and 99.6% (inactive) | 96.1% (inactive) and 98.9% (inactive) |  |  |  |  |
| CCCCCCCCCCSC(=N)N | 61.9% (inactive) | 92.1% (inactive) | 60.9% (inactive) | 53.4% (inactive) | 60% (inactive) | 50.1% (inactive) | 46.4% (inactive) | 51.3% (inactive) | 15.2% (inactive) | -25% (active) | -11% (active) | 76.7% (inactive) | 77.5% (inactive) | 46.1% (inactive) | 67% (inactive) | 81.1% (inactive) | 95.1% (inactive) | 61.5% (inactive) |  |  |
| OC(CN1CCCC2CCCCC21)c1cc2ccccc2c2ccccc12 (centres undefined) |  | 42.3% (inactive) | 49.7% (inactive) | 35.6% (inactive) | 52.6% (inactive) | 29.1% (inactive) | 41.2% (inactive) | 68.2% (inactive) | -1.89% (active) | -36.1% (active) | 15.8% (inactive) | 29.1% (inactive) | 37.7% (inactive) | 58.1% (inactive) | 30.6% (inactive) | 26.1% (inactive) | 58.8% (inactive) |  | 34.2% (inactive) |  |
| O=[N+]([O-])C1=C(c2ccccc2)SC=C(c2ccccc2)S1 | 88.3% (inactive) | 92.3% (inactive) | 73.7% (inactive) | 71.6% (inactive) | 104% (inactive) | 83.5% (inactive) | 85.5% (inactive) | 14.8% (inactive) | 26.4% (inactive) | 6.09% (active) | 48.6% (inactive) | 87.4% (inactive) | 79.4% (inactive) | 76.3% (inactive) | 73.6% (inactive) | 85.7% (inactive) |  |  |  |  |
| CC(C)(C)CC(C)(C)c1ccc(OCCO)cc1 |  | 122% (inactive) | 103% (inactive) | 88.2% (inactive) | 78.2% (inactive) | 117% (inactive) | 115% (inactive) | 106% (inactive) | 85.4% (inactive) | 85.5% (inactive) | 124% (inactive) | 124% (inactive) | 116% (inactive) | 108% (inactive) | 116% (inactive) | 94.6% (inactive) |  |  | 111% (inactive) |  |
| CCCCCCCCCCCC[N+](C)(C)Cc1ccccc1 | -11.9% (active) |  | 10.1% (inactive) | 55.4% (inactive) | -1.57% (active) | 78.7% (inactive) | 82.1% (inactive) | -15.9% (active) | -21.9% (active) | 4.5% (active) | -48.3% (active) | 3.85% (active) | 34.9% (inactive) | -49.2% (active) | -0.287% (active) | 43.2% (inactive) |  |  |  |  |
| O=C(C(=Cc1ccccc1)C(=O)c1ccccc1)c1ccccc1 |  | 79.2% (inactive) and 103% (inactive) | 78.6% (inactive) and 82.7% (inactive) | 60.9% (inactive) and 87.8% (inactive) | 124% (inactive) and 87.7% (inactive) | 62.3% (inactive) and 85.8% (inactive) | 84.5% (inactive) and 86.8% (inactive) | 10.8% (inactive) and 81.8% (inactive) | 10.6% (inactive) and 85.4% (inactive) | 6.35% (active) and 108% (inactive) | -2.63% (active) and 85.2% (inactive) | 73.6% (inactive) and 84.7% (inactive) | 99.5% (inactive) and 106% (inactive) | 75.1% (inactive) and 117% (inactive) | 66.3% (inactive) and 85.7% (inactive) | 65.2% (inactive) and 94.3% (inactive) | 72.2% (inactive) and 88.6% (inactive) |  | 91.7% (inactive) and 84.7% (inactive) |  |
| Nc1c2ccccc2nc2ccccc12 | -33.8% (active) and 33.6% (inactive) and 51.8% (inactive) | -24.1% (active) and 43.9% (inactive) and 57.3% (inactive) | 12% (inactive) and 33.2% (inactive) and 33.5% (inactive) | 12.8% (inactive) and 11.1% (inactive) and 14.2% (inactive) | -13.4% (active) and 48.2% (inactive) | 16.9% (inactive) and 25.5% (inactive) | -37.7% (active) and 19.8% (inactive) and 21.5% (inactive) | 35.3% (inactive) and 20.5% (inactive) and 50.7% (inactive) | 8.47% (active) and 10.2% (inactive) and 12.6% (inactive) | 0.28% (active) and 18.5% (inactive) and 24.2% (inactive) | 43.6% (inactive) and -28.8% (active) and 43.7% (inactive) | 4.83% (active) and 33.8% (inactive) and 56.2% (inactive) | 18.9% (inactive) and 40% (inactive) and 34.1% (inactive) | 13.6% (inactive) and -40.3% (active) and 32.2% (inactive) | 3.88% (active) and 52.9% (inactive) | 44.9% (inactive) and 27.5% (inactive) and 82.2% (inactive) |  | -30.4% (active) and 38.1% (inactive) and 29.2% (inactive) | 78.4% (inactive) and 55.4% (inactive) |  |
| N=S(c1ccccc1[N+](=O)[O-])c1ccccc1[N+](=O)[O-] |  | 85.8% (inactive) | 84.9% (inactive) | 5.99% (active) | 22.4% (inactive) | 2.38% (active) | 85.5% (inactive) | 7.69% (active) | 98.9% (inactive) |  | 72.8% (inactive) | 38.4% (inactive) | 87.2% (inactive) | 53.9% (inactive) | -58.8% (active) | 96.7% (inactive) | 107% (inactive) | 96.8% (inactive) |  |  |
| CSC1SCC2C(=O)N(C)C(C(C)C)C(=O)OCC(NC(=O)c3cnc4ccccc4n3)C(=O)NC(C)C(=O)N(C)C1C(=O)N(C)C(C(C)C)C(=O)OCC(NC(=O)c1cnc3ccccc3n1)C(=O)NC(C)C(=O)N2C (centres undefined) |  | -8.18% (active) | 8.11% (active) | 13.4% (inactive) | 20.1% (inactive) | 2.44% (active) | -13% (active) | -25.7% (active) | -33.8% (active) | -37.7% (active) | -30% (active) | 1.22% (active) | 15.5% (inactive) | 0.149% (active) | 5.79% (active) | -60.8% (active) | -76.6% (active) |  |  |  |
| O=C(O)COc1ccc(OCC(=O)O)cc1 | 64.9% (inactive) | 51.8% (inactive) | 2.58% (active) | 50.5% (inactive) | 20.6% (inactive) | 30.1% (inactive) | 90.7% (inactive) | 2.46% (active) | 9.12% (active) | 10.3% (inactive) | -15.6% (active) | 21.4% (inactive) | 11.4% (inactive) | 27.4% (inactive) | 16.7% (inactive) | 20.9% (inactive) |  |  |  | 83.3% (inactive) |
| Nc1ccc2cc3ccc(N)cc3nc2c1 |  | 88.3% (inactive) and 25.2% (inactive) | 86.2% (inactive) and 9.16% (active) | 86.3% (inactive) and -14.7% (active) | 120% (inactive) and 25.8% (inactive) | 108% (inactive) and 1.69% (active) | 87.8% (inactive) and 4.44% (active) | 6.51% (active) | 90% (inactive) and 8.01% (active) | 106% (inactive) and 7.41% (active) | 77.5% (inactive) and 3.77% (active) | 104% (inactive) and -5.13% (active) | 78.5% (inactive) and 12.8% (inactive) | 111% (inactive) and 19.1% (inactive) | 122% (inactive) and 11.3% (inactive) | 123% (inactive) and 23.6% (inactive) |  | 88% (inactive) and -2.44% (active) | 84.9% (inactive) and 26.6% (inactive) |  |
